The values below come from PubChem BioAssay (NCI).

This is part of a sample that, as a whole, favours compounds with a hit. Of some 83,000 tested, about 20% had one in any assay.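 Cells were grown in 96-well plates and exposed to the test compound at a single concentration for 48 hours; results are reported as percent growth, with values below 10 considered active.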 Active and inactive are the calls of the source.

The test system of this test is NCI-H460 lung. Put plainly: NCI-60 one-dose screen, 48 h (100 = growth as untreated, 0 = no growth, -100 = all killed). As to conditions: 10 µM unless noted. As to the method: Growth inhibition of the NCI-H460 human Non-Small Cell Lung tumor cell line is measured as a screen for anti-cancer activity. Cells are grown in 96 well plates and exposed to the test compound for 48 hours. Compounds are tested at a single concentration, which is 10^-5 M for most compounds. The reported endpoint is percent growth (GI% or GIPRCNT), where numbers from 0 - 100% represent growth inhibition, and numbers from -100% - 0 represent cell death. For example, a value of 40 represents 60% growth inhibition. A value of 0 means no net growth occurred over the course of the experiment. A value of -40 indicates 40% of cells at the beginning of the experiment died by the end of the experiment. A value of -100 means all cells are dead at the end of the experiment.
NCI-60 Human Tumor Cell Lines Screen was performed using the standard one-dose NCI protocol, which is described in more detail at https://dtp.cancer.gov/discovery_development/nci-60/default.htm.
Compounds with GIPRCNT values below 10 were considered active. Activity score was based on GIPRCNT using the following formula: […]
Score is 0 for GIPRCNT values of 100 or above, 50 for GIPRCNT values of 0, and 100 for GIPRCNT values of -100.
For the molecule `CC(=O)N1N=C(c2ccc(Cl)cc2)CC1c1c(C)nn(-c2ccccc2)c1N(C)Cc1ccccc1` (stereo not given), the growth was 79% (inactive).
The figure for `[N-]=[N+]=NCc1cccc(/C(O)=C/C(=O)C(=O)O)c1` is 104% (inactive).
On to `COc1ccc(N2CCN(CC(=O)N3CCN(c4nnc(-c5ccc(Cl)cc5)c(-c5ccc(Cl)cc5)n4)CC3)CC2)cc1`, for which the growth was 52.4% (inactive).
As to `CCSCC1CC(O)(c2ccccc2)C(c2ccccc2)C(c2ccc(Cl)cc2)O1` (stereo not given), the growth was -45.8% (active).
For the molecule `CCCCNCCCN(CCCC)CCCNCCCC`, the growth was 101% (inactive).
`O=C(Nc1nc(-c2ccc(Cl)cc2)cs1)c1cc(-c2ccc(Br)cc2)nc2ccc(Cl)cc12`: the growth is 108% (inactive).
With `Cc1onc(-c2ccccc2Cl)c1C(=O)N[C@@H]1C(=O)N2[C@@H]1SC(C)(C)[C@@H]2C(=O)O`, the growth is 112% (inactive).
The figure for `C[N+]1(C)C2CC[C@@H]1CC(OC(=O)C(O)c1ccccc1)C2` (stereo not given in full) is 119% (inactive); for `Cc1ccc(NC(=O)c2sc3nc4c(cc3c2N)C(=O)CCC4)cc1` it is 29% (inactive).
As to `CCSc1nc(-c2ccc(F)cc2)c(C#N)c(=O)[nH]1`, the growth is 108% (inactive).
For the molecule `COC(=O)[C@H](Cc1cn(C)cn1)NC(=O)[C@H](C)NC(=O)Nc1cc(C(F)(F)F)cc(C(F)(F)F)c1`, the growth was -34.3% [100 µM] (active).
As for `COc1ccc(-c2ccc(O)c(C(=O)/C=C/c3cc(OC)c(OC)c(OC)c3)c2)cc1`, the growth is 79.9% (inactive).
Consider `Nc1ccccc1C#Cc1ccccc1C#Cc1ccc(OCCCCCCOc2ccc(C#Cc3ccccc3C#Cc3ccccc3N)cc2)cc1`, for which the growth was 114% (inactive).
For the molecule `Nc1ccc(N=Nc2ccccc2)cc1[N+](=O)[O-]`, the growth is 100% (inactive).
Consider `O=C1Nc2ccc(Cl)cc2/C1=C/c1cccs1`, for which the growth is 93.4% (inactive).
Regarding `C[C@]12CCC(=O)C=C1CC[C@H]1[C@@H]3C[C@@H](O)[C@](O)(C(=O)CO)[C@@]3(C)C[C@H](O)[C@@]12F`, the growth was 93.4% (inactive).
For `CS(=O)(=O)N1CCN(Cc2cc3nc(-c4cccc5[nH]ncc45)nc(N4CCOCC4)c3s2)CC1` (tested in a mixture with another compound), the growth was 21.7% (inactive).
`CN1CCC[C@@H]1CCO[C@](C)(c1ccccc1)c1ccc(Cl)cc1`: the growth was 91.3% (inactive).
With `Clc1ccc(C2=NN(c3ccc(Cl)cc3)C(c3cccc(Nc4ccnc5cc(Cl)ccc45)c3)C2)cc1` (stereo not given), the growth was 93.1% (inactive).
Take `Cc1cc2c(cc1C)[n+](Cc1ccc3ccccc3c1)cn2Cc1ccc2ccccc2c1`: the growth is -76.8% (active).
Regarding `CC(=O)c1ccccc1NC(=O)C(C)(c1ccccc1)c1ccccc1`, the growth is 106% (inactive).
Take `Cc1sc2nc3c4ccccc4c(NCCCN(C)C)nn3c(=O)c2c1C`: the growth is 23.6% (inactive).
Regarding `CC(C)=CCCC(C)c1ccc(C)c2c1OCN(CC1CCNCC1)C2` (stereo not given), the growth is 24.6% (inactive).
The figure for `CC(C)CC1NC(=O)C(CCCN)NC(=O)C(C(C)C)NC(=O)C2CCCN2C(=O)C(Cc2ccccc2)NC(=O)C(CC(C)C)NC(=O)C(CCCN)NC(=O)C(C(C)C)NC(=O)C2CCCN2C(=O)C(Cc2ccccc2)NC1=O` (stereo not given) is -73.2% (active); for `Cc1cc2c(cc1C)[n+](Cc1ccc3ccccc3n1)cn2Cc1ccc2ccccc2n1` it is 0.342% (active).
In the case of `COc1ccc(-c2c3c(N)nc(-c4ccncc4)nc3nc3c2c(C)nn3-c2ccccc2)cc1`, the growth was 23.4% (inactive).
As to `CC1=C([Se]CC(OC(=O)[C@@H](CSSC(C)(C)C)NC(=O)C(C)(C)C)C(=O)NCCCCCC(=O)OCc2ccccc2)C(=O)c2ccccc2C1=O` (stereo not given in full), the growth was 1.81% (active).
The figure for `O=C1/C(=C/c2ccc(F)cc2)Cc2ccccc21` is 103% (inactive); for `O=C(CN1CCN(c2ccc(Cl)cc2)CC1)N1CCN(c2nnc(-c3ccc(Cl)cc3)c(-c3ccc(Cl)cc3)n2)CC1` it is 75.3% (inactive); for `c1ccc2c(-c3nc4ccccc4[nH]3)cccc2c1` it is 15.5% (inactive).
For the molecule `O=C1C(=O)c2c(nc3ccc(Cl)cn23)-c2ccccc21`, the growth is -100% (active).
As to `C[C@]12CC[C@H](O)CC1=CC[C@@H]1[C@@H]2CC[C@]2(C)C(c3cccnc3)=CC[C@@H]12`, the growth was 66.5% (inactive).
With `COc1ccc([N+](=O)[O-])c(S(=O)(=O)c2ccc(Cl)cc2)n1`, the growth is 98.1% (inactive).
Turning to `Cc1ccc2c(c1)C(=O)/C(=C\Nc1ccc(C(N)=O)cc1)C(O)O2` (stereo not given), the growth is 111% (inactive).
`CC(=O)N1N=C(c2ccc(Nc3ccnc4cc(Cl)ccc34)cc2)CC1c1ccc(Cl)cc1` (stereo not given): the growth was 62.9% (inactive).
For the molecule `CCOc1cc(/C=C/C(=O)C(C(=O)/C=C/c2ccc(OC(=O)CNc3nc4ccccc4[nH]3)c(OCC)c2)C(=O)CNc2nc3ccccc3[nH]2)ccc1OC(=O)CNc1nc2ccccc2[nH]1`, the growth was -27.3% (active).
The figure for `CCN1CCN(c2nc(NNC(=O)Cc3ccccc3)nc(N3CCN(C(c4ccccc4)c4ccccc4)CC3)n2)CC1` is 11.1% (inactive); for `COC(=O)[C@H]1[C@H]2C[C@@H]3c4[nH]c5cc(OC)ccc5c4CCN3C[C@H]2C[C@@H](OC(=O)/C=C/c2cc(OC)c(OC)c(OC)c2)[C@@H]1OC` it is 48.6% (inactive).
In the case of `O=C1c2cccc(NCCN=Cc3ccccc3O)c2C(=O)c2c(NCCN=Cc3ccccc3O)cccc21`, the growth is 4.28% (active).
The figure for `O=C1CSC(c2ccccc2O)N1c1nnc(Cn2ccnc2)o1` (stereo not given) is 34.8% (inactive).
